# From PubChem BioAssay
# Shown is part of a subset that was picked to be rich in hits.
# Shiga toxin inh: A qHTS for Small Molecule Inhibitors of Shiga Toxin; inhibition, % at 38.7 µM; actives 9.2% (n = 290,000); Vero cells, Shiga toxin protein synthesis inhibition reporter; AID 2315, 2010; in the data active = inhibition mostly above about 28%, no sharp cut-off; inactive = mostly below about 43%; also: 0% is about no effect
# AMA1 RON2 block: qHTS for Inhibitors of AMA1-RON; Towards Development of Antimalarial Drug Lead: Primary Screen | AlphaScreen AMA1-biotinylated RON2 peptide binding | AID 720542, 2013 | Potency, µM (highest dose often 58.2 µM), for the others: at the highest dose activity change, negative = inhibition, most hits filed as inhibitors | Plasmodium falciparum AMA1 (3D7) - RON2 peptide interaction | actives 0.2% (n = 360,000);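 also: potency is read from the fitted curve at half-maximal effect; 0% = vehicle wells and -100% = peptide control; nearly all actives have a fitted effect of over 45% in size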
#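 AMA1 (3D7) with his tag at 25 nM final met compounds first, then biotinylated RON2 peptide at 25 nM; detection used donor plus acceptor beads, 10 µg/mL apiece, read by AlphaScreen after 30 min at room temperature.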
# AmpC no deterg: qHTS Inhibitors of AmpC Beta-Lactamase (assay without detergent). Potency, µM (doses to about 57.1 µM), without a hit: at the highest dose activity change, negative = inhibition, usual class: inhibitors. actives 0.52% (n = 330,000). AmpC nitrocefin hydrolysis, absorbance 480 nm, 0.0001% Triton. P00811;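 also: potency is read from the fitted curve at half-maximal effect; plate controls were no compound for no effect and no enzyme for full effect; nearly all actives have a fitted effect of over 20% in size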
# Target sequence (P00811 whole entry, looked up): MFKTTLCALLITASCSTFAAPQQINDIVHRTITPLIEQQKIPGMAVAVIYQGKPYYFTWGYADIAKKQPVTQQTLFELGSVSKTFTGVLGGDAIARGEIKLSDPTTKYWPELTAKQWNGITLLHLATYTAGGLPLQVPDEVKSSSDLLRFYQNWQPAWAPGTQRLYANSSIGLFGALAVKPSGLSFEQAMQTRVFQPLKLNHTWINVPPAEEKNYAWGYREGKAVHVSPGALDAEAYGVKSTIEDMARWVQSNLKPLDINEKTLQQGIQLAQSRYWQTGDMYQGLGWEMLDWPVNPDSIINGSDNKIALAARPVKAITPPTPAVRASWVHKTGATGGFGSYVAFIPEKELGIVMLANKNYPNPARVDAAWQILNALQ
#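 AmpC (5.3 nM in the dispensed reagent) in 20 mM phosphate pH 7.0 with 0.01% (detergent screen) or 0.0001% Triton X-100 was preincubated with compounds for 15 min at room temperature. Nitrocefin was then added from an 800 uM solution, and hydrolysis was followed at 480 nm.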
# Cycloheximide cs: Cycloheximide Counterscreen for Small Molecule Inhibitors of Shiga Toxin | cell reporter, cycloheximide protein synthesis inhibition counterscreen | AID 2314, 2010 | max response, % | actives 12% (n = 300,000); in the data active = max response mostly above about 13%, no sharp cut-off; inactive = mostly below about 14%; also: read at 38.3 µM for the half of the compounds with a filed dose; 0% is about no effect
# SARS PLpro yeast: qHTS of Yeast-based Assay for SARS-CoV PLP. S. cerevisiae expressing SARS-CoV PLpro, growth rescue. actives 0.19% (n = 330,000). Potency, µM (highest dose often 32.9 µM), for inactives: top-dose activity, positive = growth rescue, most hits filed as activators; calls by dose curve; also: potency is read from the fitted curve at half-maximal effect; 0% is about no effect; nearly all actives have a fitted effect of over 55% in size
# AmpC detergent: qHTS Inhibitors of AmpC Beta-Lactamase (assay with detergent); P00811; AmpC hydrolysis of nitrocefin, absorbance 480 nm, 0.01% Triton; Potency, µM (series often up to 114 µM), for the others: at the top dose activity change, negative = inhibition, actives largely listed as inhibitors; actives 0.041% (n = 370,000);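 also: potency is read from the fitted curve at half-maximal effect; 0% = no-compound wells and -100% = no-enzyme wells; nearly all actives have a fitted effect of over 25% in size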
#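 AmpC (5.3 nM in the dispensed reagent) in 20 mM phosphate pH 7.0 with 0.01% (detergent screen) or 0.0001% Triton X-100 was preincubated with compounds for 15 min at room temperature. Nitrocefin was then added from an 800 uM solution, and hydrolysis was followed at 480 nm.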
# The depositor's hits bear a star; ? = inconclusive; · = no result shown. Unless noted, calls follow the shape of the dose curve; as a rule, active = well fitted curve in the direction sought with a large enough effect; inconclusive = small, poorly fitted or top-dose-only effect, or another doubt; inactive = no such curve, though single readings can be large; an effect the other way counts as inactive or inconclusive.
SMILES,Shiga toxin inh,AMA1 RON2 block,AmpC no deterg,Cycloheximide cs,SARS PLpro yeast,AmpC detergent
CC(C)(CO)NC(=O)CCCOc1ccc(Cl)cc1Cl,54*,-2%,31%,50*,3%,-6%
Cc1ccc(CNC(=O)CSCc2ccccc2F)cc1,55,-17%,-15%,39*,0%,3%
CCOc1ccccc1Nc1nc(N)nc(CSc2nccc(C)n2)n1,-12,-10%,-8%,-2,4%,-12%
Cc1ccc(C(=O)OCC(=O)NCCC2=CCCCC2)cc1N,-13,-3%,-3%,6,2%,1%
Cc1cc(C(=O)Nc2c(C)n(C)n(-c3ccccc3)c2=O)c(C)o1,1,1%,0.16µM*,-2,2%,3%
O=C(N/N=C/c1cccc([N+](=O)[O-])c1)C1COc2ccccc2O1 (stereo not given),28,38%,-29%,6,-6%,0%
CCOC(=O)C1CCN(c2nc3cc(OC)ccc3cc2C#N)CC1,20,-8%,93%,4,-20%,?
COc1ccc(-c2cc(C(F)(F)F)n3nc(C(=O)NCCCn4ccnc4)cc3n2)cc1,14,9%,103%,23*,8%,1%
COC(=O)C(=Nc1ccccc1)/C(C(=O)C(=O)N(C)c1ccccc1)=C(\O)c1ccccc1,119*,4%,-6%,44*,0%,0%
CCOCCn1c(N2CCN(c3ccccc3)CC2)nc2c1c(=O)[nH]c(=O)n2C,57,13%,-14%,21*,1%,-7%
COc1ccc(-n2nnnc2SCC(=O)Nc2ccc3c(c2)OCCO3)c(OC)c1,74*,-3%,-35%,46*,-3%,-13%
COc1cc(CNC(=O)C2CC2)ccc1OCc1ccccc1,64*,-13%,-4%,46*,-26%,0%
O=C(Cn1c(Cn2c(-c3cnccn3)nc3ccccc32)nc2ccccc21)c1ccc(OC(F)(F)F)cc1,·,4%,·,·,·,·
Cc1nc2ccccc2c2oc(C(=O)NCc3ccccn3)cc12,-12,8%,-1%,-1,-2%,-3%
Cc1ccc(NC(=O)NC2=N/C(=C(/C#N)C(=O)N3CCCC3)c3ccccc32)cc1,58,24%,-24%,20*,6%,-16%
CCC1(C)Cc2nc3[nH]c(=S)n(-c4ccc(C)cc4)c(=O)c3cc2CO1 (stereo not given),11,80%,-18%,-1,10%,3%
CCCN1C=CC(=C/C=C(\C#N)C(=O)OCC)C=C1,93*,·,-12%,28*,3%,-13%
CC(=O)c1cnn(-c2ccc(Cl)c(Cl)c2Cl)c1C,1,-22%,22%,-3,0%,-5%
Cc1cc(C)nc(SCC(=O)c2ccc3c(c2)OCCO3)n1,-1,4%,2%,26*,4%,0%
COc1ccc(OC)c(C2=Nn3c(nnc3-c3cc(OC)c(OC)c(OC)c3)SC2)c1,-17,-13%,143%,-5,-1%,-14%
Cc1ccc(C(=O)CNc2ccc(Cl)cc2)cc1,86*,0%,-12%,42*,-16%,-8%
O=C(Nc1ccc(S(=O)(=O)NCc2ccco2)cc1)c1ccc2ccccc2n1,51*,-5%,-36%,89*,4%,-11%
NC[C@H](O)c1ccc(O)c(O)c1,-7,2.8µM*,-34%,-2,·,-14%
CN(N=Cc1ccc([N+](=O)[O-])cc1)c1ccccn1,·,-22%,·,·,·,·
Cc1nc(NC(=O)CSc2ccc(-c3nc4ccccc4[nH]3)cn2)sc1C,22,12%,-14%,2,3%,?
O=c1[nH]ncc(N/N=C/c2ccccc2)c1Cl,20,-2%,-2%,5,?,-4%
CCCn1cnc2cc(NCc3ccccc3O)ccc21,113*,3%,-32%,39*,0%,2%
CCc1cc(CNC(=O)c2cccc(OC3CCN(S(C)(=O)=O)CC3)c2)on1,·,-1%,·,·,·,·
CCOc1ccc(N/C=C/C(=O)c2ccccc2)c([N+](=O)[O-])c1,46*,?,-12%,59*,-45%,-8%
CN(C)C(=S)SCC(=O)NCc1ccc(F)cc1,51*,-2%,-15%,29*,0%,3%
